CHO-K1 Ca ag: nonselective activator or artifact in parental CHO-K1 cells; actives 0.48% (n = 360,000); activation, % at 3 µM; Fluo-8 calcium fluorescence; scaled to maximal ATP response, vehicle zero; AID 602248; in the data active = activation above about 15%;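 also: untransfected CHO-K1 host cells lacking M1 receptor as counterscreen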
CHO-K1 Ca PAM: M1 PAM counterscreen hit in parental CHO-K1 cells; ATP EC20, Fluo-8 calcium fluorescence; 0% at ATP EC20, 100% at ATP max; activation, % at 3 µM; actives 0.02% (n = 360,000); AID 602247;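 active = activation above the run cutoff, the mean activation of all test compounds plus 3 SD, cut at about 40% in these data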;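 also: peak over basal fluorescence ratio in a 140 s read after ATP addition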
M4 ag: CHRM4 agonism in calcium assay; actives 0.14% (n = 360,000); P08173; CHO-K1 hM4/Gqi5, Fluo-8 calcium fluorescence; vehicle 0%, full acetylcholine response 100%; activation, % at 3 µM;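 active = activation above the run mean over all test wells plus 3 SD, cut at about 32% in these data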;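 also: peak over basal fluorescence ratio per well then scaled between controls; 0% = DMSO wells and 100% = acetylcholine at EC100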
Target sequence (P08173 whole entry, looked up): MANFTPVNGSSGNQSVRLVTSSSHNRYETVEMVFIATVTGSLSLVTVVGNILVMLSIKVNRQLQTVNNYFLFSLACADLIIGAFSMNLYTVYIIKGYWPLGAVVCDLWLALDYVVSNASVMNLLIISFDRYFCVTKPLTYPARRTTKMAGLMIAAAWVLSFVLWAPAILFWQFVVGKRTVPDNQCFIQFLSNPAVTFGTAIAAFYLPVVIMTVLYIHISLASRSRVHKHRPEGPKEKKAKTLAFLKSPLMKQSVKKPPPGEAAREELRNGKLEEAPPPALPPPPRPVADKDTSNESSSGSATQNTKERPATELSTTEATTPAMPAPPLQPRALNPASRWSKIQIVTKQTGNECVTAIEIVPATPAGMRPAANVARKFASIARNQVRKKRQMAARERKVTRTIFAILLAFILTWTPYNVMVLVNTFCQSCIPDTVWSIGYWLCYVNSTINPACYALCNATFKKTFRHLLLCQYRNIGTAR
CHRM4 antagonist: blocks acetylcholine activation of human M4 receptor; actives 0.73% (n = 360,000); inhibition, % at 3 µM; P08173; CHO-hM4 cells, ACh EC80, Fluo-8 calcium fluorescence;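 active = inhibition above its plate's cutoff, the mean inhibition of sample wells plus 3 SD, cut at about 27% in these data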;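 also: 0% = acetylcholine EC80 with DMSO and 100% = DMSO without agonist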
M4 PAM: CHRM4 positive allosteric modulation; P08173; CHO-K1 hM4/Gqi5, Fluo-8 calcium fluorescence, ACh EC20; 0% = ACh EC20, 100% = maximal ACh; activation, % at 3 µM; actives 0.4% (n = 360,000); AID 624126;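 active = activation above its plate's cutoff, the mean activation of sample wells plus 3 SD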
CHO-K1 Ca antag: counter-screen for M1 antagonists: effect in parental CHO-K1 cells; AID 602250; ATP-induced calcium, Fluo-8 fluorescence; inhibition, % at 3 µM; actives 0.6% (n = 360,000);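 active = inhibition above a per-plate cutoff, the plate's mean sample inhibition plus 3 SD, cut at about 24% in these data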;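 also: 0% = DMSO plus EC80 ATP and 100% = DMSO alone without ATP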
An asterisk follows results filed as active; . = no result given. A selection: hits, their analogues and other compounds. The true share with any hit is near 2%.

SMILES | CHO-K1 Ca ag | CHO-K1 Ca PAM | M4 ag | CHRM4 antagonist | M4 PAM | CHO-K1 Ca antag
NN=C(N)N | 1.2 | 17.8 | -0.1 | -5.4 | 1.3 | 1.1
O=C1NC2C(O)C(O)C(O)C(O)C2c2cc3c(c(O)c21)OCO3 (stereo unspecified) | 0.5 | 12.2 | -0.2 | -4.4 | 6.4 | -14.7
O=c1[nH]c2ccccc2n1C1CCN(C(c2nnnn2-c2ccc3c(c2)OCCO3)C2CC2)CC1 (stereo unspecified) | 5.4 | -3.2 | 22.0 | 21.2 | -10.7 | 8.7
O=c1[nH]c(=O)n(CCC2=CCCCC2)c(O)c1/C=N/N1CCOCC1 | 0.1 | -23.9 | 0.0 | 2.0 | -19.1 | 24.7*
O=C(c1cccc(Cl)c1)C1CCCN(Cc2cccc3cnccc23)C1 (stereo unspecified) | 1.4 | -12.6 | 4.8 | 12.4 | -19.7 | 11.9
CC[C@H]1c2ccccc2[C@@H]2CC[C@H]1N2c1ccccc1 | . | . | -2.7 | -2.2 | -5.4 | .
NCCc1ccc(OCc2ccccc2)c(OCc2ccccc2)c1 | 15.9* | 7.5 | 33.7* | 21.2 | 8.3 | 5.1
O=c1[nH]c(=S)n(CCC2=CCCCC2)c(O)c1/C=N/N1CCOCC1 | 0.5 | 10.2 | 1.3 | -2.9 | 3.9 | -1.1
O=[N+]([O-])c1ccc(N2CCCCCC2)c2nonc12 | 161.8* | -20.1 | 144.4* | 37.9* | -18.6 | 52.8*
C=CC[C@@H](CC/C=C/C=C/CC/C=C\[C@@H]1CSC([C@@H]2C[C@@H]2C)=N1)OC | -0.1 | -11.9 | 1.2 | 6.7 | -1.5 | 18.4
CN1CCC(=O)N(CCN=[N+]=[N-])CC1 | -0.1 | -6.9 | 1.6 | -1.2 | 0.1 | -1.2
Cc1cc(Br)cn2c(CC(=O)N3CCCCC3)c(-c3ccc(F)cc3)nc12 | 0.7 | 0.1 | 3.5 | -0.3 | 4.4 | 2.7
O=c1[nH]c2ccccc2n1C1CCN(C(c2ccccc2)c2nnnn2-c2ccc3c(c2)OCCO3)CC1 (stereo unspecified) | 6.2 | 9.4 | 21.1 | 34.0* | -5.9 | -16.8
Cc1cccc(CNCCc2c[nH]c3ccccc23)c1 | 23.3* | 20.4 | 14.5 | 10.3 | -8.2 | -5.5
CCCCCc1nc2ccccc2c(=O)n1-c1ccccc1[N+](=O)[O-] | 0.2 | 0.3 | -0.1 | -3.6 | -12.9 | 4.1
CCCc1c(C)nc(SCC(=O)C(C)(C)C)nc1OC(=O)N(C)C | 2.5 | 8.0 | 1.8 | -6.0 | -13.3 | -6.0
C=CC12CN(C)C3C4COC(CC41)C1(C(=O)Nc4ccccc41)C32 (stereo unspecified) | 0.2 | 11.9 | 0.2 | 4.7 | 1.7 | 0.9
CC(C)C[C@H]1COc2cccc(N3CCN(C)CC3)c2S(=O)(=O)N1 | 0.2 | -16.2 | 0.5 | -16.0 | 5.2 | -0.1
CCN(CC(=O)Nc1ccc(C#N)c(Cl)c1)CC(=O)NC1CCS(=O)(=O)C1 (stereo unspecified) | 0.4 | -18.2 | 0.2 | -5.3 | 4.6 | 25.3*
Fc1ccc(C(OCCN2CCN(CCCc3ccccc3)CC2)c2ccc(F)cc2)cc1 | 1.5 | 11.2 | 4.8 | 19.6 | -15.1 | 3.7
C[C@]12C[C@H](O)[C@@H](O)CC1=CCC1C2CC[C@@]2(C)C1CC[C@@H]2O (stereo partly specified) | 0.0 | 2.8 | 2.4 | 5.3 | -2.5 | -3.9
CCCC(CCC)C(=O)OC[N+](C)(C)CCOC(=O)C(O)(c1ccccc1)C1CCCC1 (stereo unspecified) | 0.4 | 3.3 | 0.7 | 97.0* | -20.3 | 0.3
c1ccc(CCCN2CCN(CCOC(c3ccccc3)c3ccccc3)CC2)cc1 | 1.8 | 5.6 | 7.0 | 47.4* | -18.0 | 1.3
O=C1CN=C(c2ccccc2F)c2cc(Cl)ccc2N1 | 0.5 | 13.2 | 1.7 | -27.0 | 1.9 | -6.7
CC(Cc1ccccc1Sc1ccccc1O)N(C)C (stereo unspecified) | 1.9 | 7.4 | 8.9 | 81.7* | -25.3 | 5.4
SMILES | CHO-K1 Ca ag | CHO-K1 Ca PAM | M4 ag | CHRM4 antagonist | M4 PAM | CHO-K1 Ca antag
CCC(CO)(C(=O)OC1C[N+]2(C)CCC1CC2)c1ccccc1 (stereo unspecified) | 0.1 | 3.0 | -0.6 | 98.5* | -25.3 | 4.0
Cc1ccccc1C(O)(Cc1ccccc1)C1CN2CCC1CC2 (stereo unspecified) | 1.4 | 19.8 | 4.4 | 76.3* | -14.7 | -9.3
Cc1cccc(-n2c(O)c(/C=C/C=Nc3ccccc3)c(=O)[nH]c2=O)c1 | 10.7 | 4.5 | 6.6 | -4.3 | -1.5 | 9.9
C#C[C@]1(O)CCC2C3C(=O)C=C4C(Cl)=CCC[C@]4(C)C3CC[C@@]21C (stereo partly specified) | 1.0 | 3.5 | 5.4 | 5.6 | -5.6 | -9.2
CCCCCCCCCCCCCCCC[N+](C)(C)C | 0.5 | 14.8 | 0.6 | 29.9* | -15.5 | 5.1
O=c1[nH]c2ccccc2n1C1CCN(C(c2ccccc2OC(F)(F)F)c2nnnn2-c2ccc3c(c2)OCCO3)CC1 (stereo unspecified) | 19.6* | 33.0 | 17.7 | 15.2 | -6.1 | -18.1
Cc1cc(Cl)ccc1C(=O)C1CCCN(C2CCSCC2)C1 (stereo unspecified) | 0.2 | 11.1 | 2.0 | 33.3* | -23.8 | -15.5
O=C(Nc1ccc(Cl)cc1)OC1CN2CCC1CC2 (stereo unspecified) | 10.0 | 5.2 | 20.6 | 16.6 | -33.8 | 3.9
CC(C)C[C@@H]1COc2cccc(N3CCN(C)CC3)c2S(=O)(=O)N1 | 0.9 | 14.3 | 0.2 | 70.8* | -14.8 | -24.4
COc1ccc(-n2c(=S)[nH]c3ccc(C)cc3c2=O)cc1 | -0.3 | -7.2 | 0.6 | 4.7 | -0.8 | -0.3
O=C1CN=C(c2cc([N+](=O)[O-])ccc2Cl)c2cc([N+](=O)[O-])ccc2N1 | -0.4 | -24.0 | 0.8 | -2.8 | 13.7* | 7.6
O=C(c1ccc(Cl)cc1)C1CCCN(Cc2ccc3ncccc3c2)C1 (stereo unspecified) | 7.5 | 2.5 | 8.2 | 27.9* | -22.0 | -5.6
O=C(c1ccc(Cl)cc1)C1CCCN(Cc2cccc3cnccc23)C1 (stereo unspecified) | 7.6 | 16.0 | 6.2 | 47.7* | -44.5 | -8.4
CCOC(=O)CNC(=O)CSP(=S)(OCC)OCC | 0.0 | -2.8 | 1.2 | -0.6 | 32.8* | 3.4
COc1ccccc1C1=NCc2nnc(C)n2-c2ccc(Cl)cc21 | 0.6 | -3.1 | 9.2 | -6.8 | 4.6 | 30.6*
Cc1[nH]c2ccccc2c1CCN | 0.0 | -8.3 | 1.6 | -6.0 | 1.2 | 29.2*
CN(C)C1C(=O)C(C(N)=O)=C(O)C2(O)C(=O)C3=C(O)c4c(O)cccc4C(C)(O)C3CC12 (stereo unspecified) | -0.3 | -11.6 | 0.3 | -10.3 | 5.2 | 27.7*
Cc1ccc2c(c1)C1C[N+](C)(CC(=O)c3ccc(Cl)cc3Cl)CCC1N2C(=O)c1ccc(F)cc1 (stereo unspecified) | 3.0 | -14.7 | 12.0 | 4.1 | 0.8 | -13.3
CC1(C)CSC(Nc2ccc(F)c(Cl)c2)=N1 | 1.9 | 0.8 | 3.9 | -4.9 | 1.4 | 0.7
